# From PubChem BioAssay (NCATS)
# Active and inactive are the calls of the source. Calls come from the whole dose curve; as a rule, active = well fitted curve in the direction sought with a large enough effect; inactive = no such curve, though single readings can be large or run the other way.
# Target: Alpha-galactosidase (Coffea arabica) (UniProt Q42656)
# Assay: Counterscreen for Glucocerebrosidase Inhibitors: qHTS Assay for Coffee Bean alpha-Galactosidase at pH 5.9 (AID 998)
# Conditions: coffee bean alpha-galactosidase enzyme assay; series mostly up to 76.9 µM
# From the text: NIH Chemical Genomics Center [NCGC]
# NIH Molecular Libraries Screening Centers Network [MLSCN]
# PI Name: Zheng, Wei [NIH]
# Alpha-galactosidase is a homodimeric glycoprotein that hydrolyzes the terminal alpha-galactosyl moieties from glycolipids and glycoproteins. Deficiency of this enzyme results in Fabry Disease with progressive accumulation of globotriaosylceramide and other glycosphingolipids in vascular endothelial cells that causes renal failure, myocardial infarction and stroke, and premature death in patients. It has reported that the improper folding and trafficking of alpha-galactosidase resulted from the genetic mutations may account for a significant numbers of Fabry patients. […] We optimized this coffee bean alpha-galactosidase assay in 1536-well plate format as a counter-screen assay for identifying the selective small molecule inhibitors of other lysosomal enzymes.
# NCGC Assay Protocol Summary:
# This is a fluorogenic enzyme assay with 4-Methylumbelliferyl alpha-D-galactopyranoside as the substrate and green coffee bean […] (from Sigma-Aldrich) as the enzyme preparation. Upon the hydrolysis of this fluorogenic substrate, the resulting product, […]. 4-Methyllumbelliferone, can be excited at 365 nm and emits at 440 nm which can be detected by a standard fluorescence plate reader. Data were normalized to the controls for basal activity (without enzyme) and 100% activity (with enzyme). In the AC50 values were determined from concentration-response data modeled with the standard Hill equation.
# Assay buffer: 50 mM citric acid, 0.005% Tween-20, pH 5.9. (pH 5.9 is an optimal condition for this enzyme assay.)
# 1536-well assay protocol for the coffee bean alpha-galactosidase:
# (1) Add 2 ul/well of enzyme (2 nM final)
# (2) Add 23 nL compounds in DMSO solution. The final titration was 0.7 nM to 77 uM.
# (3) Add 1 ul of substrate (80 uM final)
# (4) Incubate at room temperature for 20 min.
# (5) Add 2 ul stop solution (1M NaOH and 1M Glycine mixture, pH 10)
# (6) Detect the assay plate in a ViewLux plate reader (PerkinElmer) with Ex=365 nm and Em=440nm.
# Keywords: Alpha-galactosidase, Fabry Disease, pharmacological chaperone, chaperone therapy, high throughput screening, alpha-galactosidase inhibitor, MLSMR, MLSCN, NIH Roadmap, qHTS and NCGC
# Sequence of Alpha-galactosidase (Coffea arabica) (Q42656 whole entry, looked up): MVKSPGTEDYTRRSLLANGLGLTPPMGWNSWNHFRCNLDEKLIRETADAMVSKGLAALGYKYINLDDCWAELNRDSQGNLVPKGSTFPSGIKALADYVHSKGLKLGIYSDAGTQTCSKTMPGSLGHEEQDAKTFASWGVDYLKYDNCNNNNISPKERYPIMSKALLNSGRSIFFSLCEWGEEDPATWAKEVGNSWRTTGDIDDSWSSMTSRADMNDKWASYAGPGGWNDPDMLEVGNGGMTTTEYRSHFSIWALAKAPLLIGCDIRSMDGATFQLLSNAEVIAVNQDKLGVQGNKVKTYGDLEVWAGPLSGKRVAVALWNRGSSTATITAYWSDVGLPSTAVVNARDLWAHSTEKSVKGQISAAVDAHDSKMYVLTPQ
row,SMILES,outcome
1,COc1ccc(CN(CCN(C)C)c2ccccn2)cc1,inactive
2,CCc1cccc(N(C)C(N)=Nc2cccc3ccccc23)c1,inactive
3,C[C@]12CCC(=O)C=C1CC[C@@H]1[C@@H]2[C@@H](O)C[C@@]2(C)[C@H]1CC[C@]2(O)C(=O)CO,inactive
4,O=C(Nc1ccc([N+](=O)[O-])cc1Cl)c1cc(Cl)ccc1O,inactive
5,c1ccc2nc(N3CCNCC3)ccc2c1,inactive
6,OCCN1CCN(CCCN2c3ccccc3C=Cc3ccccc32)CC1,inactive
7,Cc1cc(C(C)(C)C)cc(C)c1CC1=NCCN1,inactive
8,COC(=O)[C@@H](N)Cc1ccc(O)c(O)c1,inactive
9,Cc1ccc(C(=O)Nc2ccc(S(=O)(=O)O)c3cc(S(=O)(=O)O)cc(S(=O)(=O)O)c23)cc1NC(=O)c1cccc(NC(=O)Nc2cccc(C(=O)Nc3cc(C(=O)Nc4ccc(S(=O)(=O)O)c5cc(S(=O)(=O)O)cc(S(=O)(=O)O)c45)ccc3C)c2)c1,inactive
10,OCc1cc(C(O)CNCCCCCCOCCCCc2ccccc2)ccc1O (stereo not given),inactive
11,O=C(c1ccc(F)cc1)C1CCN(CCn2c(=O)[nH]c3ccccc3c2=O)CC1,inactive
12,NC(=O)CN1CCCC1=O,inactive
13,COC(=O)C1=C(C)NC(C)=C(C(=O)OC)C1c1ccccc1[N+](=O)[O-],inactive
14,C[N+](C)(C)CCCCCCCCCC[N+](C)(C)C,inactive
15,O=C1CC2(CCCC2)CC(=O)N1CCCCN1CCN(c2ncccn2)CC1,inactive
16,CN1[C@@H]2CC[C@H]1CC(OC(=O)c1c[nH]c3ccccc13)C2 (stereo not given in full),inactive
17,Cc1nc2sccn2c(=O)c1CCN1CCC(=C(c2ccc(F)cc2)c2ccc(F)cc2)CC1,inactive
18,COCC(=O)O[C@]1(CCN(C)CCCc2nc3ccccc3[nH]2)CCc2cc(F)ccc2[C@@H]1C(C)C,inactive
19,NCCc1cnc[nH]1,inactive
20,NCCc1ccc(O)c(O)c1,inactive

row,SMILES,outcome
1,C[C@]12CC[C@@H]3c4ccc(O)cc4CC[C@H]3[C@@H]1CCC2=O,inactive
2,Clc1ccccc1C(c1ccccc1)(c1ccccc1)n1ccnc1,inactive
3,CCCOc1ccccc1-c1nc2n[nH]nc2c(=O)[nH]1,inactive
4,O=C(CCNNC(=O)c1ccncc1)NCc1ccccc1,inactive
5,c1cc(CN2CCCCC2)cc(OCCCNc2nc3ccccc3s2)c1,inactive
6,CC1=C(CC(=O)O)c2cc(F)ccc2/C1=C\c1ccc(S(C)=O)cc1 (stereo not given),inactive
7,Oc1ccc(O)cc1,inactive
8,C=Cc1c(C)c2cc3[nH]c(cc4nc(cc5nc(cc1[nH]2)C(C)=C5CCC(=O)O)C(CCC(=O)O)=C4C)c(C)c3C=C,inactive
9,Nc1c2c(nc3ccccc13)CCCC2,inactive
10,C[C@]12CCC(=O)C=C1CC[C@@H]1[C@@H]2CC[C@@]2(C)[C@H]1CC[C@]2(O)C(=O)CO,inactive
11,NC(N)=NC(=O)c1nc(Cl)c(N)nc1N,inactive
12,C[n+]1cc2c3c(ccc2c2ccc4cc5c(cc4c21)OCO5)OCO3,inactive
13,COc1cc(C(=O)OCCCN2CCCN(CCCOC(=O)c3cc(OC)c(OC)c(OC)c3)CC2)cc(OC)c1OC,inactive
14,CC(C)NCC(O)COc1ccc(COCCOC(C)C)cc1 (stereo not given),inactive
15,CCCCNc1cc(C(=O)O)cc(S(N)(=O)=O)c1Oc1ccccc1,inactive
16,OC(CN1CCC(Cc2ccc(F)cc2)CC1)c1ccc(Cl)cc1 (stereo not given),inactive
17,CCc1cccc2c3c([nH]c12)C(CC)(CC(=O)O)OCC3 (stereo not given),inactive
18,CCCCNc1c(C(=O)OCC)c(C)nc2c1cnn2CC,inactive
19,O=C1N(c2ccccc2)c2ccccc2C1(Cc1ccncc1)Cc1ccncc1,inactive
20,COC(=O)C1=CCCN(C)C1,inactive
